# Screens (PubChem BioAssay)
# HP1b chromo inh: blocks HP1-beta chromodomain binding to methylated histone tails | AlphaScreen HP1-beta / biotin-H3K9me3 peptide binding | AID 540317 | P83916 | 390,000 tested, 0.56% active | Potency, µM (series often up to 114 µM), inactives show at the top dose activity change, negative = inhibition, most hits filed as inhibitors; also: potency is read from the fitted curve at half-maximal effect; nearly all actives have a fitted effect of over 70% in size
# Target sequence (P83916 whole entry, looked up): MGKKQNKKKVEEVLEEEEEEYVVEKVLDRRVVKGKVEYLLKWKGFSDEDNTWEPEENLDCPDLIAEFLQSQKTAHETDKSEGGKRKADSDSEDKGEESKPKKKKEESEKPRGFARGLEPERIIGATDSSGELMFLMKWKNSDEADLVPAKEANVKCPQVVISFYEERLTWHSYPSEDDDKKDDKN
#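 Compound inhibition of the preformed complex between 50 nM HP1-beta and 50 nM biotinylated H3K9me3 peptide was read by AlphaScreen. Buffer was PBS pH 7.4 with 0.01% Tween-20. Incubations ran 30 min at room temperature, with 10 ug/mL donor/acceptor beads.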
# JMJD2A Tudor: inhibitors of human JMJD2A Tudor domain. Potency, µM (doses to about 114 µM), for the others: at the top dose activity change, negative = inhibition, hits mostly inhibitors. 390,000 tested, 4.4% active. AID 504339. AlphaScreen JMJD2A-Tudor / H3K4me3 peptide binding; also: potency is read from the fitted curve at half-maximal effect; % is scaled to controls: 0 for no effect and ±100 for the full control effect; nearly all actives have a fitted effect of over 50% in size
# PI5P4K alpha inh: PI5P4K alpha (human) kinase inhibition; P48426; max response, %; 330,000 tested, 1.2% active; PI5P4Kalpha enzyme, ADP-Glo luminescence, 60 min; active compounds read low; active = max response of -50% or lower; inconclusive = between -30% and -50%; inactive = -30% or higher; also: value at the top dose of about 77 µM; % is scaled to controls: 0 for no effect and ±100 for the full control effect
#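 ADP-Glo luminescence end-point after a 60 min room-temperature kinase reaction. PI5P4Kalpha and substrate in HEPES pH 7.4 buffer with EGTA, 0.1% CHAPS and 5% DMSO; ATP at 5 microM final.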
# BAZ2B inh: inhibitors of human BAZ2B bromodomain. Q9UIF8. AlphaScreen BAZ2B-H3K14Ac peptide displacement. Potency, µM (doses to about 114 µM), without a hit: at the highest dose activity change, negative = inhibition, hits mostly inhibitors. 360,000 tested, 4.4% active. AID 504333; also: potency is read from the fitted curve at half-maximal effect; % is scaled to controls: 0 for no effect and ±100 for the full control effect; nearly all actives have a fitted effect of over 60% in size
#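 Inhibition is scored as reduced AlphaScreen emission. The BAZ2B/b-H3(5-23)K14Ac complex (50 nM each) in PBS pH 7.4, 0.01% Tween-20 meets compound (up to 110 uM) for 30 min at RT before bead addition.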
# PLK1 PBD inh: PLK1 (human) polo-box domain binding inhibition | Potency, µM, for inactives: max response, negative = inhibition, hits mostly inhibitors | 360,000 tested, 2.8% active | P53350 | Plk1 PBD binding of FITC phosphopeptide, fluorescence polarization; also: potency is read from the fitted curve at half-maximal effect; series mostly up to about 57 µM; % is scaled to controls: 0 for no effect and ±100 for the full control effect; nearly all actives have a fitted effect of over 65% in size
# Target sequence (P53350 whole entry, looked up, the tested form may be a part): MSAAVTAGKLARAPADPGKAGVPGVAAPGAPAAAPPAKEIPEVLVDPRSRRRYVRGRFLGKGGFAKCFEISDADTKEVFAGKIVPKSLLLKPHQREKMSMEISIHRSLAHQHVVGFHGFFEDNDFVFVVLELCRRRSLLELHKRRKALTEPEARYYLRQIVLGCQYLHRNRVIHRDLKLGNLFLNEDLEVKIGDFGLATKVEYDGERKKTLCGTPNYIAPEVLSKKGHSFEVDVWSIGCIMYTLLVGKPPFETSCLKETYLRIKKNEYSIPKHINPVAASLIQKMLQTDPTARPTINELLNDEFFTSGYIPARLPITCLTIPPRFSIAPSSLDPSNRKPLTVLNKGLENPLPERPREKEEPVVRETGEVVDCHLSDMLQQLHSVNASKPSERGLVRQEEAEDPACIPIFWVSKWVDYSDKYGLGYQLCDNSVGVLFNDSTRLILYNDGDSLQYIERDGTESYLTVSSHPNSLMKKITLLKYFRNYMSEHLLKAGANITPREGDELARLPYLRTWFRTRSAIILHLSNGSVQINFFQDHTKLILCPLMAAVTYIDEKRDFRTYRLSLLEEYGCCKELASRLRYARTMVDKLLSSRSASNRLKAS
# G9a block: inhibitors of human histone lysine methyltransferase G9a; G9a H3K9 monomethylation, AlphaScreen, 2 h; AID 504332; Potency, µM (series often up to 102 µM), for inactives: at the top dose activity, negative = inhibition, usual class: inhibitors; 350,000 tested, 8.8% active; Q96KQ7; also: potency is read from the fitted curve at half-maximal effect; % is scaled to controls: 0 for no effect and ±100 for the full control effect; nearly all actives have a fitted effect of over 75% in size
#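 Methyltransferase reactions run at room temperature for 2 h (20 nM enzyme, 500 nM biotin-H3K9 peptide, 20 uM SAM) after a 15 min compound preincubation; product detected by AlphaScreen beads and anti-H3K9me1 antibody.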
# The depositor's hits bear a star; ? = inconclusive; nt = no result given; [ ] = remark or other dose. A selection: hits, their analogues and other compounds. The true share with any hit is near 12%. Unless noted, calls follow the shape of the dose curve; as a rule, active = well fitted curve in the direction sought with a large enough effect; inconclusive = small, poorly fitted or top-dose-only effect, or another doubt; inactive = no such curve, though single readings can be large; an effect the other way counts as inactive or inconclusive.
SMILES,HP1b chromo inh,JMJD2A Tudor,PI5P4K alpha inh,BAZ2B inh,PLK1 PBD inh,G9a block
COc1ccc(NC(=O)/C=C/c2ccc(C)o2)cc1S(=O)(=O)N1CCOCC1,-3.8%,-17.5%,-15.5,?,-13.4%,6.31µM*
CC(C)c1ccccc1OCCCCN1CCCCC1,36.0%,-4.0%,-0.8,nt,-2.5%,nt
O=C(O)Cc1ccc(-n2cccc2)cc1,25.1µM*,39.8µM*,-27.6,8.91µM*,?,20µM*
O=C(Cn1c(-c2ccccc2)noc1=O)Nc1ccc(S(=O)(=O)N2CCOCC2)cc1,24.7%,-14.6%,9.6,6.7%,-3.5%,-7.0%[59 µM]
N#Cc1ccccc1OCCCN1CCC(Cc2ccccc2)CC1,?,4.47µM*,-4.3,?,0.7%,31.6µM*
CCc1ccc(NC(=O)Cn2ccn(Cc3ccccc3OC)c(=O)c2=O)cc1,8.8%,-22.0%,nt,-9.9%,nt,-1.0%[59 µM]
CC(C)CCNC(=O)CN1C(=O)CCn2nc(-c3cn(C)c4ccccc34)cc21,16.3%[57 µM],-29.4%,nt,-18.0%,nt,-17.2%[59 µM]
CC(CC(=O)Nc1cccnc1)c1ccccc1 (stereo not drawn),15.8%,-9.2%,-0.5,-9.1%,-7.2%,4.2%
O=C(O)c1ccccc1C(=O)NNc1ccc(Cl)cc1Cl,34.9%,-8.8%,2.4,-28.0%,?,2.82µM*
COc1ccc(-c2sc3cc(OC)ccc3c2-c2ccc(OCCN3CCCCC3)cc2)cc1,nt,nt,-1.4,nt,-2.8%,nt
O=C(CN1CCN(Cc2ccccc2)C1=O)NCc1ccc(Cl)cc1,25.8%,11.1%,0.7,1.1%,-1.2%,0.3%[59 µM]
CCOC(=O)CCCCCC(=O)Nc1ccc2c(c1)C(=O)N([C@@H](C)CO)C[C@H](C)[C@H](CN(C)C(=O)c1ccccc1)OCCCC[C@H](C)O2,nt,nt,-5.2,nt,5.6%,nt
Cn1nc(C(=O)Nc2ccc(Cl)c(S(=O)(=O)N3CCOCC3)c2)c2ccccc2c1=O,29.9%,-20.8%,-0.4,2.9%,2.1%,6.3%[12.7 µM]
Cc1nn(-c2nnc(NCc3ccccc3)nn2)c(C)c1Br,?,50.1µM*,-0.3,35.5µM*,-7.1%,12.6µM*
CCCCN(C(=O)Cc1ccc(S(=O)(=O)N2CCOCC2)s1)c1c(N)n(CCCC)c(=O)[nH]c1=O,28.4%,-7.6%,-4.6,4.4%,-6.1%,56.2µM*
Cc1cccc(NC(=O)c2ccccc2NC(=O)C2CCCCC2)c1C,0.0%,-12.8%,nt,50.1µM*,-10.3%,15.5%[0.501 µM]
O=C(C1CCN(Cc2ccc(F)cc2)CC1)N1CCN(C/C=C/c2ccccc2)CC1,?,20µM*,-3.6,50.1µM*,-9.0%,50.1µM*
Cc1ccc(C)c(CN2C(=O)C3CCCN3c3ccc(C#N)cc32)c1 (stereo not drawn),44.9%,5.3%,-8.8,1.2%,-3.9%,?
COc1cc(-c2nc3ccc(C)cn3c2Nc2ccc(Cl)cc2)ccc1O,-16.4%,?,nt,-31.7%,nt,?
CC(=O)Nc1ccc(Nc2nc(-c3sc(C)nc3C)cs2)cc1,-2.1%,-25.9%,-10.2,?,-21.2%,?
CC(C)C1C(C#N)=C(N)SC(N)=C1C#N,40.6%,17.9%,-9.4,-38.0%,-13.3%,14.1µM*
CC(=O)c1c(C)[nH]c(C(=O)NC2=NCCS2)c1C,31.5%,-6.9%[57.1 µM],-1.0,50.1µM*,-9.6%,12.8%[12.7 µM]
NCC1CCCCC1CC(=O)O (stereo not drawn),nt,nt,nt,nt,nt,-3.2%[2.33 µM]
N#Cc1ccc(NC(=O)COCc2cc(-c3ccc(F)cc3)on2)cc1,19.3%,7.1%,nt,-6.6%,nt,-21.1%[59 µM]
O=C(N/N=C\c1c[nH]c2ccccc12)c1ccc(O)cc1,27.2%,-15.5%,-73.5*,-2.6%,-19.0%,16.5%
SMILES,HP1b chromo inh,JMJD2A Tudor,PI5P4K alpha inh,BAZ2B inh,PLK1 PBD inh,G9a block
Cc1ccoc1C(=O)Nc1cccc2ccccc12,35.5%,-13.3%,-5.9,-23.4%,-12.4%,-3.2%[59 µM]
CCCCn1c(N)c(N(CCC(C)C)C(=O)c2ccc3c(c2)OCCO3)c(=O)[nH]c1=O,33.4%,-2.1%,-4.2,-5.6%,-5.7%,-0.3%
CC1(C)CC(=O)C2=C(C1)O[C@@]1(CCCCN3C(=O)c4ccccc4C3=O)Cc3cc(C#N)ccc3C2O1,nt,nt,nt,-1.5%[22.9 µM],nt,nt
COc1cc(C(=S)N2CCN(c3ccccc3Cl)CC2)cc(O)c1O,11.2µM*,31.6µM*,-57.6*,50.1µM*,16.8µM*,1.78µM*
Cc1ccc(C2NNC(=O)C2NC(=O)c2ccccc2)cc1 (stereo not drawn),0.6%,?,-15.4,-7.0%,-25.8%,2.24µM*
O=C(Nc1ccc2c(c1)OCO2)c1ccc2sc([C@H]3C[C@H](O)[C@@H](CO)O3)nc2c1,nt,nt,5.7,nt,-11.0%,nt
CC(C)N1C(=O)S/C(=C\c2ccc(-c3ccc(Cl)c(C(=O)O)c3)o2)C1=O,-10.9%,79.4µM*,-29.9,-33.6%,?,39.8µM*
COc1ccc(-n2c(=O)c3c4c(sc3n(Cc3cc(C)ccc3C)c2=O)CN(C(C)=O)CC4)c(OC)c1,10.4%,?,nt,?,nt,-27.9%[59 µM]
CC(C)c1ccc(C2(C)NC(=O)N(C(C)C(=O)Nc3ccc(N4CCOCC4)cc3)C2=O)cc1 (stereo not drawn),36.2%,-24.7%,-4.8,-31.7%,2.4%,56.2µM*
CC1CCCCC1NC(=O)CSc1ccsc1[N+](=O)[O-] (stereo not drawn),16.3%,-16.6%,-2.5,-27.1%,-6.2%,-28.4%
CCC1c2ccc(C)n2CCN1C(=O)Nc1ccccc1C(=O)OC (stereo not drawn),7.8%,-32.1%,2.0,-27.7%,-9.9%,50.1µM*
C=CCn1c(C(C)NC(=O)c2cccs2)n[nH]c1=S (stereo not drawn),2.1%,17.8µM*,1.9,0.3%,-9.6%,15.8µM*
CCCCNC(=O)C1(C)CCN1C(=O)c1cccc(OC(C)=O)c1C (stereo not drawn),nt,nt,6.3,nt,9.1%,nt
COc1ccc(NC(=O)Nc2cccs2)cc1OC,-24.3%,?,nt,?,-18.8%,44.7µM*
CC(=O)c1ccc(S(=O)(=O)N2CCN(CC(=O)Nc3ccccc3C(=O)NC3CC3)CC2)cc1,20.7%,-22.9%,0.2,-4.5%,-6.4%,-25.1%[2.33 µM]
O=C(COc1ncnc2ccc(Br)cc12)N1CCOCC1,20.1%,-13.0%,6.1,-22.3%,0.7%,1.12µM*
CCC/C(=C1/C(=O)CC(C)(C)C(C(=O)OC)C1=O)N1CCCC1 (stereo not drawn),18.6%,-25.5%,7.6,-9.6%,-12.9%,70.8µM*
Cc1ccc(S(=O)(=O)N2CC(=NO)C2)cc1,35.8%,-6.2%,0.7,-3.8%,0.1%,44.7µM*
